About 410 targets per protein were measured; listed, in parts, are those with the strongest signals and a random draw of the rest.
Key:
Test in all cases: glycan array binding signal (z-score within array); higher = stronger binding
Conditions in all cases: glycan notation: IUPAC condensed, linker removed
Fuc(a1-2)Gal(b1-3)GalNAc = target: Fuc(a1-2)Gal(b1-3)GalNAc
Summary of the method: (§1)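 The binding signal is a Z-score computed within each array and averaged over linkers. Arrays of the same protein sequence at different concentrations or buffers were also averaged together. Data originate from 3228 arrays in the Consortium for Functional Glycomics database, kept only where the protein sequence was available.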

[1] = target: Fuc(a1-2)[Gal(a1-3)]Gal(b1-3)GlcNAc
Summary of the method: as §1

[2] = target: Fuc(a1-2)[GalNAc(a1-3)]Gal(b1-4)[Fuc(a1-3)]GlcNAc
Summary of the method: as §1

[3] = target: Fuc(a1-3)[Gal(b1-4)]GlcNAc(b1-3)Gal(b1-3)[Fuc(a1-4)]GlcNAc
Summary of the method: as §1

[4] = target: Fuc(a1-3)[Gal(b1-4)]GlcNAc(b1-4)Gal(b1-4)[Fuc(a1-3)]GlcNAc
Summary of the method: as §1

Fuc(b1-3)GlcNAc = target: Fuc(b1-3)GlcNAc
Summary of the method: as §1

[5] = target: Gal(a1-3)[Gal(a1-4)]Gal(b1-4)GlcNAc
Summary of the method: as §1

[6] = target: Gal(b1-3)[Fuc(a1-4)]GlcNAc(b1-3)Gal(b1-4)[Fuc(a1-3)]GlcNAc
Summary of the method: as §1

[7] = target: Gal(b1-4)GalNAc(b1-3)[Fuc(a1-2)]Gal(b1-4)GlcNAc
Summary of the method: as §1

[8] = target: Gal(b1-4)GlcNAc(b1-3)Gal(b1-4)GlcNAc(b1-3)Gal(b1-4)GlcNAc
Summary of the method: as §1

[9] = target: Gal(b1-4)GlcNAc(b1-3)[Gal(b1-4)GlcNAc(b1-6)]GalNAc
Summary of the method: as §1

Gal3S(b1-3)GalNAc = target: Gal3S(b1-3)GalNAc
Summary of the method: as §1

Gal3S(b1-4)Glc6S = target: Gal3S(b1-4)Glc6S
Summary of the method: as §1

Gal3S6S(b1-4)GlcNAc = target: Gal3S6S(b1-4)GlcNAc
Summary of the method: as §1

GalNAc(a1-3)GalNAc = target: GalNAc(a1-3)GalNAc
Summary of the method: as §1

[10] = target: GlcNAc(a1-3)Gal(b1-4)GlcNAc
Summary of the method: as §1

[11] = target: GlcNAc(b1-3)[GlcNAc(b1-4)][GlcNAc(b1-6)]GlcNAc
Summary of the method: as §1

[12] = target: Man(a1-2)Man(a1-2)Man(a1-3)[Man(a1-2)Man(a1-3)[Man(a1-2)Man(a1-6)]Man(a1-6)]Man(b1-4)GlcNAc(b1-4)GlcNAc
Summary of the method: as §1

[13] = target: Neu5Ac(a2-3)Gal(b1-3)GlcNAc(b1-3)Gal(b1-4)GlcNAc
Summary of the method: as §1

[14] = target: Neu5Ac(a2-3)Gal(b1-4)GlcNAc6S
Summary of the method: as §1

[15] = target: Neu5Ac(a2-3)[Neu5Ac(a2-6)]GalNAc
Summary of the method: as §1

[16] = target: Neu5Ac(a2-8)Neu5Ac(a2-8)Neu5Ac(a2-3)[GalNAc(b1-4)]Gal(b1-4)Glc
Summary of the method: as §1

Fuc(a1-2)Gal(b1-4)Glc = target: Fuc(a1-2)Gal(b1-4)Glc
Summary of the method: as §1

[17] = target: Fuc(a1-2)[Gal(a1-4)]Gal(b1-4)GlcNAc
Summary of the method: as §1

[18] = target: Fuc(a1-3)[Gal(b1-4)]GlcNAc(b1-4)Gal(b1-4)[Fuc(a1-3)]GlcNAc(b1-4)Gal(b1-4)[Fuc(a1-3)]GlcNAc
Summary of the method: as §1

[19] = target: Fuc(a1-3)[Gal3S(b1-4)]Glc6S
Summary of the method: as §1

Gal(a1-4)Gal(b1-4)Glc = target: Gal(a1-4)Gal(b1-4)Glc
Summary of the method: as §1

Gal(b1-2)Gal = target: Gal(b1-2)Gal
Summary of the method: as §1

[20] = target: Gal(b1-3)GlcNAc(b1-3)Gal(b1-4)Glc
Summary of the method: as §1

GalNAc(b1-3)Gal = target: GalNAc(b1-3)Gal
Summary of the method: as §1

[21] = target: GlcNAc(b1-2)Man(a1-3)[GlcNAc(b1-2)Man(a1-6)]Man(b1-4)GlcNAc(b1-4)GlcNAc
Summary of the method: as §1

GlcNAc(b1-3)Man = target: GlcNAc(b1-3)Man
Summary of the method: as §1

GlcNAc(b1-6)GalNAc = target: GlcNAc(b1-6)GalNAc
Summary of the method: as §1

Kdn(a2-3)Gal(b1-4)GlcNAc = target: Kdn(a2-3)Gal(b1-4)GlcNAc
Summary of the method: as §1

[22] = target: Man(a1-2)Man(a1-3)[Man(a1-2)Man(a1-6)]Man
Summary of the method: as §1

[23] = target: Neu5Ac(a2-3)Gal(b1-3)GalNAc(b1-3)Gal(a1-4)Gal(b1-4)Glc
Summary of the method: as §1

[24] = target: Neu5Ac(a2-3)Gal(b1-3)GalNAc6S
Summary of the method: as §1

[25] = target: Neu5Ac(a2-3)Gal(b1-4)GlcNAc(b1-6)[Neu5Ac(a2-3)Gal(b1-3)]GalNAc
Summary of the method: as §1

[26] = target: Neu5Ac(a2-6)Gal(b1-4)GlcNAc(b1-2)Man(a1-3)[GlcNAc(b1-2)Man(a1-6)]Man(b1-4)GlcNAc(b1-4)GlcNAc
Summary of the method: as §1

[27] = target: Neu5Ac(a2-6)Gal(b1-4)GlcNAc(b1-2)Man(a1-6)[GlcNAc(b1-2)Man(a1-3)]Man(b1-4)GlcNAc(b1-4)GlcNAc
Summary of the method: as §1

[28] = target: Neu5Ac(a2-6)GalNAc(b1-4)GlcNAc
Summary of the method: as §1

B1: Tim-4 (Mus musculus), Q6U7R4 (protein)
chain: MSKGLLLLWLVTELWWLYLTPAASEDTIIGFLGQPVTLPCHYLSWSQSRNSMCWGKGSCPNSKCNAELLRTDGTRIISRKSTKYTLLGKVQFGEVSLTISNTNRGDSGVYCCRIEVPGWFNDVKKNVRLELRRATTTKKPTTTTRPTTTPYVTTTTPELLPTTVMTTSVLPTTTPPQTLATTAFSTAVTTCPSTTPGSFSQETTKGSAFTTESETLPASNHSQRSMMTISTDIAVLRPTGSNPGILPSTSQLTTQKTTLTTSESLQKTTKSHQINSRQTILIIACCVGFVLMVLLFLAFLLRGKVTGANCLQRHKRPDNTEDSDSVLNDMSHGRDDEDGIFTL
- glycan array binding signal (z-score) (Fuc(a1-2)Gal(b1-3)GalNAc): -0.114
- glycan array binding signal (z-score) [1]: 0.285
- glycan array binding signal (z-score) [2]: 0.089
- glycan array binding signal (z-score) [3]: 0.006
- glycan array binding signal (z-score) [4]: -0.188
- glycan array binding signal (z-score) (Fuc(b1-3)GlcNAc): -0.139
- glycan array binding signal (z-score) [5]: -0.083
- glycan array binding signal (z-score) [6]: -0.25
- glycan array binding signal (z-score) [7]: -0.661
- glycan array binding signal (z-score) [8]: -0.396
- glycan array binding signal (z-score) [9]: -0.345
- glycan array binding signal (z-score) (Gal3S(b1-3)GalNAc): 2.34
- glycan array binding signal (z-score) (Gal3S(b1-4)Glc6S): 1.82
- glycan array binding signal (z-score) (Gal3S6S(b1-4)GlcNAc): 1.9
- glycan array binding signal (z-score) (GalNAc(a1-3)GalNAc): -0.157
- glycan array binding signal (z-score) [10]: -0.514
- glycan array binding signal (z-score) [11]: 1.75
- glycan array binding signal (z-score) [12]: 0.032
- glycan array binding signal (z-score) [13]: -0.953
- glycan array binding signal (z-score) [14]: -0.51
- glycan array binding signal (z-score) [15]: -0.437
- glycan array binding signal (z-score) [16]: 1.32

B2: LSECtin (Homo sapiens), Q6UXB4 (protein)
chain: MEQESALRELRERVTQGLAEAGRGREDVRTELFRALEAVRLQNNSCEPCPTSWLSFEGSCYFFSVPKTTWAAAQDHCADASAHLVIVGGLDEQGFLTRNTRGRGYWLGLRAVRHLGKVQGYQWVDGVSLSFSHWNQGEPNDAWGRENCVMMLHTGLWNDAPCDSEKDGWICEKKAQLLTPPSALEPRPLQHVVSWGLLTSLAPGADCQRVFSSSSTAAESQKHLAQHSPVQPSAWALGPPCRPHPNSTHADPT
- glycan array binding signal (z-score) (Fuc(a1-2)Gal(b1-3)GalNAc): -0.303
- glycan array binding signal (z-score) (Fuc(a1-2)Gal(b1-4)Glc): 3.15
- glycan array binding signal (z-score) [1]: -0.278
- glycan array binding signal (z-score) [17]: 2.9
- glycan array binding signal (z-score) [18]: -0.279
- glycan array binding signal (z-score) [19]: 0.092
- glycan array binding signal (z-score) (Gal(a1-4)Gal(b1-4)Glc): -0.309
- glycan array binding signal (z-score) (Gal(b1-2)Gal): -0.302
- glycan array binding signal (z-score) [20]: -0.295
- glycan array binding signal (z-score) [6]: -0.241
- glycan array binding signal (z-score) (GalNAc(b1-3)Gal): -0.287
- glycan array binding signal (z-score) [21]: 5.09
- glycan array binding signal (z-score) (GlcNAc(b1-3)Man): 0.057
- glycan array binding signal (z-score) (GlcNAc(b1-6)GalNAc): -0.174
- glycan array binding signal (z-score) (Kdn(a2-3)Gal(b1-4)GlcNAc): -0.308
- glycan array binding signal (z-score) [22]: 0.406
- glycan array binding signal (z-score) [23]: -0.275
- glycan array binding signal (z-score) [24]: -0.307
- glycan array binding signal (z-score) [25]: -0.297
- glycan array binding signal (z-score) [26]: 5.63
- glycan array binding signal (z-score) [27]: 5.21
- glycan array binding signal (z-score) [28]: -0.301

Reference: the supplement of paper PMC8728848
